Test results reported in PubChem BioAssay (NCATS).
Inconclusive results are not listed. Calls of active or inactive are those of the source. Calls follow the shape of the dose curve; as a rule, active = well fitted curve in the direction sought with a large enough effect; inconclusive = small, poorly fitted or top-dose-only effect, or another doubt; inactive = no such curve, though single readings can be large; an effect the other way counts as inactive or inconclusive.

Legend:
[1] = qHTS of pediatric cancer cell lines to identify multiple opportunities for drug repurposing: Primary screen for A673 cells (AID 1347092); also: nearly all actives have a fitted effect of over 45% in size
Procedure, shortened: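 A673 cells (500-1,000 cells/well in growth media) were pre-incubated 5 h at 37 degrees C, then exposed to compounds for 48 h. Viability was read as CellTiter-Glo luminescence; concentration-response curves came directly from the primary screen.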

[2] = qHTS of pediatric cancer cell lines to identify multiple opportunities for drug repurposing: Primary screen for SK-N-MC cells (AID 1347093)
Procedure, shortened: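 Metabolically active cells were quantified by ATP-dependent luminescence (CellTiter-Glo, 15 min at room temperature) following 48 h treatment. Cells had been plated at 500-1,000 per well and settled for 5 h beforehand.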

[3] = qHTS of pediatric cancer cell lines to identify multiple opportunities for drug repurposing: Primary screen for BT-37 cells (AID 1347094)
Procedure, shortened: (§1)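 Phenotypic viability qHTS, 48 h compound exposure, CellTiter-Glo luminescence read-out; multi-concentration dosing so that potency and efficacy derive directly from the primary screen's curves.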

[4] = qHTS of pediatric cancer cell lines to identify multiple opportunities for drug repurposing: Primary screen for U-2 OS cells (AID 1347096); also: nearly all actives have a fitted effect of over 50% in size
Procedure, shortened: (§2)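 Viability after 48 h compound treatment at 37C, 500-1,000 cells/well, read as ATP luminescence with CellTiter-Glo. Primary screens used 11-point (MIPE, 0.78 nM-46 µM) or 8-point (NPC, 0.59 nM-46 µM) final concentrations; follow-up screens used 11-point dilutions.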

[5] = qHTS of pediatric cancer cell lines to identify multiple opportunities for drug repurposing: Primary screen for SK-N-SH cells (AID 1347098); also: nearly all actives have a fitted effect of over 65% in size
Procedure, shortened: (§3)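 Cells (500-1,000/well) rested 5 h, then received compounds for 48 h; metabolically active cells were measured by CellTiter-Glo luminescence. Final concentrations spanned up to 46 µM (MIPE, 11-point) or 0.59 nM-46 µM (NPC, 8-point) in primary screens, 11-point in follow-ups.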

[6] = qHTS of pediatric cancer cell lines to identify multiple opportunities for drug repurposing: Primary screen for NB1643 cells (AID 1347099); also: nearly all actives have a fitted effect of over 50% in size
Procedure, shortened: as §1

[7] = qHTS of pediatric cancer cell lines to identify multiple opportunities for drug repurposing: Primary screen for LAN-5 cells (AID 1347100)
Procedure, shortened: as §2

[8] = qHTS of pediatric cancer cell lines to identify multiple opportunities for drug repurposing: Primary screen for BT-12 cells (AID 1347101); also: nearly all actives have a fitted effect of over 25% in size
Procedure, shortened: as §3

[9] = qHTS of pediatric cancer cell lines to identify multiple opportunities for drug repurposing: Primary screen for Rh18 cells (AID 1347102); also: nearly all actives have a fitted effect of over 65% in size
Procedure, shortened: as §2

[10] = qHTS of pediatric cancer cell lines to identify multiple opportunities for drug repurposing: Primary screen for RD cells (AID 1347104); also: nearly all actives have a fitted effect of over 55% in size
Procedure, shortened: as §1

[11] = qHTS of pediatric cancer cell lines to identify multiple opportunities for drug repurposing: Primary screen for MG 63 (6-TG R) cells (AID 1347105); also: nearly all actives have a fitted effect of over 50% in size
Procedure, shortened: as §1

[12] = qHTS of pediatric cancer cell lines to identify multiple opportunities for drug repurposing: Primary screen for control Hh wild type fibroblast cells (AID 1347106); also: nearly all actives have a fitted effect of over 55% in size
Procedure, shortened: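 Cells (500-1,000/well) in growth media were settled 5 h at 37 degrees C, then given compounds for 48 h. Viability was read as CellTiter-Glo luminescence. Primary runs used MIPE at 11 points (0.78 nM-46 µM) and NPC at 8 points (0.59 nM-46 µM); follow-ups used 11 points.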

[13] = qHTS of pediatric cancer cell lines to identify multiple opportunities for drug repurposing: Primary screen for Rh30 cells (AID 1347107); also: nearly all actives have a fitted effect of over 75% in size
Procedure, shortened: as §2

[14] = qHTS of pediatric cancer cell lines to identify multiple opportunities for drug repurposing: Primary screen for Rh41 cells (AID 1347108); also: nearly all actives have a fitted effect of over 70% in size
Procedure, shortened: as §1

[15] = qHTS of pediatric cancer cell lines to identify multiple opportunities for drug repurposing: Confirmatory screen for NB1643 cells (AID 1347109); also: nearly all actives have a fitted effect of over 45% in size
Procedure, shortened: as §2

[16] = qHTS of pediatric cancer cell lines to identify multiple opportunities for drug repurposing: Confirmatory screen for A673 cells (AID 1347110); also: nearly all actives have a fitted effect of over 65% in size
Procedure, shortened: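 A673 cells seeded at 500-1,000 cells/well, rested 5 h, then dosed; primary MIPE 11-point (0.78 nM to 46 µM), NPC (0.59 nM to 46 µM); confirmatory 11-point. CellTiter-Glo luminescence after 48 h.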

[17] = qHTS of pediatric cancer cell lines to identify multiple opportunities for drug repurposing: Confirmatory screen for SK-N-MC cells (AID 1347111);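 also: cells exposed to compound for 48 h before the readout; nearly all actives have a fitted effect of over 70% in size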
Procedure, shortened: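 SK-N-MC cells at 500-1,000 cells/well in growth media were pre-incubated 5 h, then exposed to compounds at 11-point dilutions for 48 h at 37 degrees C, 5% CO2. Viability was read as CellTiter-Glo luminescence.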

[18] = qHTS of pediatric cancer cell lines to identify multiple opportunities for drug repurposing: Primary screen for Saos-2 cells (AID 1347097); also: nearly all actives have a fitted effect of over 40% in size
Procedure, shortened: as §1

[19] = qHTS of pediatric cancer cell lines to identify multiple opportunities for drug repurposing: Primary screen for OHS-50 cells (AID 1347103); also: nearly all actives have a fitted effect of over 40% in size
Procedure, shortened: as §3

[20] = qHTS of pediatric cancer cell lines to identify multiple opportunities for drug repurposing: Primary screen for NB-EBc1 cells (AID 1347095)
Procedure, shortened: as §1

Measured: Potency
Potency is read from the fitted curve at half-maximal effect.

CCc1ccc(OCc2ccccc2C(=O)Nc2ccc3nc(C)cc(N)c3c2)cc1
active: [1] 2.96 µM | [2] 5.9 µM | [3] 8.63 µM | [4] 7.43 µM | [5] 12.1 µM | [6] 8.33 µM | [7] 8.33 µM | [8] 9.68 µM | [9] 8.33 µM | [10] 5.9 µM | [11] 7.43 µM | [12] 9.35 µM | [13] 11.8 µM | [14] 9.35 µM | [15] 9.27 µM | [16] 3.69 µM | [17] 0.827 µM

CC1=C(/C=C/C(C)=C/C=C/C(C)=C/C(=O)Nc2ccc(O)cc2)C(C)(C)CCC1
inactive: [12]
active: [1] 6.68 µM | [2] 6.68 µM | [3] 15.5 µM | [4] 26.6 µM | [18] 23.7 µM | [8] 7.77 µM | [19] 15.5 µM | [10] 26.6 µM | [14] 9.44 µM

COCCCCC(=NOCCN)c1ccc(C(F)(F)F)cc1
active: [1] 23.5 µM | [2] 10.5 µM | [10] 33.2 µM | [13] 23.5 µM | [14] 20.9 µM
inactive: [3] | [20] | [4] | [6] | [7] | [9] | [12]

CC=C(C)C(=O)O[C@H]1C(C)=C[C@]23C(=O)[C@@H](C=C(CO)[C@@H](O)[C@]12O)[C@H]1[C@@H](C[C@H]3C)C1(C)C
active: [1] 0.0148 µM | [2] 4.69 µM | [3] 24.3 µM | [20] 14.8 µM | [18] 0.296 µM | [19] 21.7 µM
inactive: [5] | [13] | [15]

CO[C@@H](C(=O)N1Cc2[nH]nc(NC(=O)c3ccc(N4CCN(C)CC4)cc3)c2C1)c1ccccc1
active: [1] 5.9 µM | [2] 0.118 µM | [4] 18.7 µM | [18] 0.833 µM | [5] 2.15 µM | [6] 0.118 µM | [7] 0.0372 µM | [10] 5.26 µM | [11] 1.48 µM | [12] 9.35 µM | [14] 0.469 µM
inactive: [13]

O=C(Nc1cc(Cl)cc2c1[nH]c1cnccc12)c1cccnc1
active: [1] 14.8 µM | [2] 4.18 µM
inactive: [4] | [18] | [9] | [14]

CCOC(CN1C(=O)[C@](CC(=O)Nc2ccc(C)cc2)(NC(=O)Nc2ccc(C)cc2)c2ccccc21)OCC
active: [1] 29.6 µM | [2] 11.8 µM | [6] 16.6 µM
inactive: [4] | [5] | [9] | [12] | [13]

C=CCc1ccc(O)c(-c2ccc(O)c(CC=C)c2)c1
inactive: [20] | [4] | [6] | [9] | [12]
active: [1] 23.5 µM | [2] 23.5 µM | [18] 18.7 µM

O=c1c(O)c(-c2ccc(O)cc2)oc2cc(O)cc(O)c12
active: [1] 14.8 µM | [2] 11.8 µM | [20] 9.35 µM | [6] 11.8 µM | [7] 6.62 µM
inactive: [4] | [18] | [11] | [12]

CC(C)(C)C(=O)Oc1ccc2c(c1)nc(NC(=O)c1cccc([N+](=O)[O-])c1)n2CCCO
active: [1] 11.8 µM | [2] 20.9 µM
inactive: [4] | [18] | [8] | [9] | [19] | [10] | [11] | [12] | [13] | [14]

O=C(NCc1ccncc1)C12C[C@H]3C[C@@H](C1)CC(c1ccc(Cl)cc1)(C3)C2
active: [1] 7.43 µM | [2] 0.526 µM | [20] 18.7 µM | [18] 11.8 µM | [19] 19.3 µM | [10] 10.5 µM | [14] 23.5 µM | [16] 9.27 µM | [17] 9.27 µM
inactive: [9] | [12]

N[C@@]1(C(=O)O)CS(=O)(=O)[C@H]2[C@H](C(=O)O)[C@H]21
inactive: [20] | [4] | [18] | [5] | [9] | [11] | [12] | [13] | [14] | [16]
active: [1] 1.87 µM | [2] 18.7 µM | [17] 0.0465 µM

CCCCCNC(=O)N1CCC(CN(Cc2ccc(Cl)cc2)Cc2ccc([N+](=O)[O-])s2)C1 (centres undefined)
inactive: [5] | [12]
active: [1] 23.5 µM | [2] 9.35 µM | [20] 26.4 µM | [6] 23.5 µM | [10] 29.6 µM
